The values below come from PubChem BioAssay.

The nature of the test: S6 kinase pathway phospho-S6 level changes – cell-based, A549, cytoblot, luminescence, serum-stimulated, primary screen (AID 1158).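 Note: serum-stimulated A549 lung adenocarcinoma cells; signal is phosphorylated S6 detected by cytoblot immunostaining with HRP secondary.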 The settings on record: 5 h, higher = more signal.
On to `COC(=O)C1(Cc2ccccc2)C=C2C(=C(C(C)C)C(=O)C2C)CN1` (stereo unspecified), for which the z-score is 0.128. The figure for `Cc1c(NC(=O)/C(C#N)=C/C=C/c2ccccc2[N+](=O)[O-])c(=O)n(-c2ccccc2)n1C` is -0.243; for `[N-]=[N+]=NCc1ccccc1C[C@@]1(C(=O)NCCN2CCOCC2)N=C(c2ccc(OCCCO)cc2)O[C@@H]1c1ccccc1N=[N+]=[N-]` it is 1.17. Take `C[n+]1ccc(CCCO)cc1`: the z-score was -0.283. The result for `CN1C(=O)C2C=CC(C(O)c3c(F)cccc3Cl)N(Nc3ccccc3)C2C1=O` (stereo unspecified) reads -0.809; that for `C=C[C@@H](C)[C@H](OC(=O)Nc1ccc(SC)cc1)c1ccc(OCCO)cc1`, 2.17; that for `CC(C)C(O)C1C=CC2C(=O)N(C)C(=O)C2N1N(c1ccccc1)c1ccccc1` (stereo unspecified), -1.38. In turn, `O=C1c2ccccc2[C@](Cc2ccccc2I)(C(=O)NCc2ccccc2)[C@H](c2ccc(CO)cc2)N1C1CCCCC1` showed a z-score of 3.43. Compound `CC(=O)n1cc(C(O)C2C=CC3C(=O)N(Cc4ccccc4)C(=O)C3N2n2cnnc2)c2ccccc21` (stereo unspecified) returned a z-score of -0.386. `COc1cc2c(cc1OC)CN(C(=O)[C@H]1[C@@H]3C(=O)O[C@@H](c4ccccc4)[C@@H](c4ccccc4)N3[C@@H](c3ccc(OCCO)cc3)[C@]13C(=O)Nc1ccc(C#CC4(O)CCCCCC4)cc13)CC2`: the z-score came to 0.108.

`O=c1cccc(-c2ccc(C(F)(F)F)cc2)o1` displayed a z-score of -0.564. The compound `COc1ccc(C(O)C2C=CC3C(=O)N(Cc4ccccc4)C(=O)C3N2n2cnnc2)c2ccccc12` (stereo unspecified) displayed a z-score of 2.01. With `CC(C)(C)OC(=O)CC[C@]1(C(=O)NCCN2CCOCC2)N=C(c2ccc(OCCCO)cc2)O[C@H]1c1ccccc1N=[N+]=[N-]`, the z-score is -0.136. In turn, `C=CC[C@H](OC(=O)Nc1ccc(OC)cc1)c1ccc(O)c2ccccc12` gave a z-score of -0.93. In turn, `COC(=O)[C@@]1(Cc2ccc(OC)cc2)[C@H]2c3cc(C(=O)N4CCCC4)n(CCc4cc5ccccc5[nH]4)c3C[C@H]2CN1C(=O)c1ccccc1` returned a z-score of -0.231. `COc1ccc(CCNC(=O)[C@@]2(Sc3ccc(C)cc3)CC(=O)N(Cc3cc(C(F)(F)F)cc(C(F)(F)F)c3)[C@@H]2c2ccc(CO)cc2I)cc1` showed a z-score of 0.179. The compound `COc1ccc(C(O)C2C=CC3C(=O)N(C)C(=O)C3N2N2CCCCC2)cc1` (stereo unspecified) returned a z-score of -0.734. In the case of `COc1ccc([Si](C)(C)[C@@H]2[C@@H](CC(=O)N3CCC[C@H]3CO)O[C@]3(C(=O)N(Cc4ccc(N5C(=O)c6cccc7cccc5c67)cc4)c4ccccc43)[C@H]2C)cc1`, the z-score was 0.486. With `O=C1c2ccccc2[C@@]2(Cc3ccccc3N(C3CC3)C2=O)[C@H](c2ccc(CO)cc2)N1C1CCCCC1`, the z-score was -0.0814. As for `CCOC(=O)C1=CC[C@@H](c2cc(Cl)ccc2Cl)N(S(=O)(=O)c2ccc(C)cc2)[C@H]1c1ccc(OC)cc1`, the z-score was -0.371. `CC=CC(O)C1C=CC2C(=O)N(C)C(=O)C2N1N1CCCCC1` (stereo unspecified) showed a z-score of -1.01.

On to `C=C(C(=O)CC[C@H](OC(C)=O)c1cccc(OCCO)c1)C(C)C`, for which the z-score was determined as 0.617. Consider `CC(C)C(=C=CC[C@H](O)c1ccc(OCCO)cc1)C[C@H](O)c1cc(Cl)cc(Cl)c1O`, for which the z-score is -0.173. The figure for `COc1ccc(C#Cc2ccc3c(c2)[C@]2(C(=O)N3)[C@H](C(=O)N3CCc4cc(OC)c(OC)cc4C3)[C@H]3C(=O)O[C@H](c4ccccc4)[C@H](c4ccccc4)N3[C@@H]2c2ccc(O)cc2)cc1` is -0.203; for `CN1C(=O)[C@@]2(CCS(=O)(=O)c3ccccc3)N=C(c3ccc(OCCCO)cc3)O[C@H]2c2ccccc21` it is 0.836; for `CC[C@H]1C2=C3C(CC[C@H]4C(OCc5ccc(F)cc5C(F)(F)F)OC[C@](C)([C@@H]34)N(C(=O)OC(C)(C)C)C2)C2COC(=O)OCC21` (stereo partly specified) it is -0.445.

In the case of `Cc1ccc(S[C@]2(C(=O)NCc3ccccc3)CC(=O)N(C(C)C)[C@@H]2c2ccc(CO)cc2I)cc1`, the z-score turned out to be 0.0741. The figure for `Cc1ccc(C(C)CC(O)C2C=CC3C(=O)N(c4ccccc4)C(=O)C3N2Nc2ccc(C(C)C)cc2)o1` (stereo unspecified) is -1.31; for `COCCOC(=O)N1C(=O)[C@@]2(c3cc(C#Cc4ccc(OC)cc4)ccc31)[C@H](C(=O)NC[C@H](O)c1ccccc1)[C@H]1C(=O)O[C@H](c3ccccc3)[C@H](c3ccccc3)N1[C@@H]2c1ccc(O)cc1` it is 0.236; for `COCCOC(=O)N1C(=O)[C@@]2(c3cc(C#CC4(O)CCCCCC4)ccc31)[C@H](C(N)=O)[C@H]1C(=O)O[C@H](c3ccccc3)[C@H](c3ccccc3)N1[C@@H]2c1ccc(O)cc1` it is -0.0551. As for `CC1CC/C=C\[C@H]2OC34C=CCN(C(C)C)C(=O)[C@H]3N(CCCCCO)C(=O)[C@@H]4C2C(=O)O1` (stereo partly specified), the z-score was -0.61.
